ssDAF-12 act: S. stercoralis DAF-12 nuclear receptor activators, primary screen, cell-based, luminescence, HEK293, GRIP1 co-expression, lit1-tk-luc; Nuclear hormone receptor DAF-12 (Strongyloides stercoralis); HEK293 ssDAF-12/GRIP1 lit1-tk-luc reporter; % of 3 µM dafachronic acid response; activation, % at 6.8 µM; actives 1% (n = 370,000);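 active means activation above the mean over all tested compounds plus 3 SD, cut at about 0.9% in these data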;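 further: 0% = DMSO-only wells and 100% = 3 µM delta7-dafachronic acid wells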
DAX1 inh: DAX1 (NR0B1) inhibitors on StAR promoter, primary screen, cell-based, luminescence, SF-1 (NR5A1), full-length DAX-1 | AID 652010, 2013 | inhibition, % at 6.8 µM | actives 1.1% (n = 370,000) | HEK293T StAR-luciferase reporter, SF-1/DAX-1 repression relief;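 active means inhibition above the mean over all tested compounds plus 3 SD, cut at about 3.6% in these data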;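 further: 0% = DAX-1 cells with DMSO and 100% = cells lacking DAX-1 with DMSO; higher inhibition means more luminescence from relief of DAX-1 repression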
hgDAF-12 ag: H. glycines DAF-12 receptor agonists, primary screen, cell-based, luminescence, HEK293, GAL4 fusion, UAS-luciferase. Nuclear hormone receptor DAF-12 (Heterodera glycines), GAL4 fusion. HEK293 GAL4-hgDAF12 UAS-luciferase reporter, agonist luminescence; normalized to butyrate control. activation, % at 6.8 µM. actives 1.8% (n = 370,000). AID 687014, 2013;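 active means activation above a cutoff set at the mean of all screened compounds plus 3 SD, cut at about 10% in these data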;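 further: 0% = DMSO wells and 100% = sodium butyrate wells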
Wnt bcat act: Wnt/beta-catenin pathway activators, primary screen, cell-based, plate reader, single point | Wnt/beta-catenin reporter cell assay, activator | activation, % at 9.35 µM | actives 1.2% (n = 300,000); in the data active means activation above about 30%, passing the limit was not always enough; inconclusive means no clear call, values can overlap the other calls;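 further: 0% = neutral control wells and 100% = positive control wells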
esBAF inh: Bmi1 luciferase reporter increase in mESCs, primary screen, esBAF inhibitor project, mouse ES cells, Bmi1 luciferase knock-in, single point; actives 2% (n = 350,000); 24 h; 100% = twice the neutral-well signal; reporter increase, % at 12.5 µM; in the data active means activation above about 40%; inconclusive means no clear call, values can overlap the other calls;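 further: 0% = median of the plate's neutral control wells and 100% = double that signal; a rise in the Bmi1 reporter signal indicates esBAF inhibition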
hcDAF12 agonist: H. contortus DAF-12 nuclear receptor activators, primary screen, cell-based, luminescence, HEK293, lit1-tk-luc reporter | HEK293 hcDAF-12 lit1-tk-luc reporter; 0% DMSO, 100% Δ7-dafachronic acid | activation, % at 6.8 µM | actives 1.4% (n = 370,000) | AID 652067, 2013;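 active means activation above the mean of all tested compounds plus 3 SD, cut at about 5.5% in these data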;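 further: 100% = response to 3 µM Δ7-dafachronic acid high control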
The depositor's hits bear a star. Rows were chosen to be rich in hits. Some 4.2% of all compounds tested hit in one or more screens of this group.

Screening COCC(=O)N(C)C[C@@H]1Oc2cc(-c3cccnc3)ccc2S(=O)(=O)N([C@@H](C)CO)C[C@@H]1C returned esBAF inh 5.
For CC(=O)N1N=C(c2ccc(C)cc2)CC1c1ccco1 (stereo not given) the results were ssDAF-12 act -1, DAX1 inh 0, hgDAF-12 ag 2, Wnt bcat act 7, esBAF inh 23 and hcDAF12 agonist 2.
C[C@@H]1CN([C@H](C)CO)C(=O)c2cc(NC(=O)Cc3cn(C)c4ccccc34)ccc2O[C@@H]1CN(C)Cc1ccc(-c2ccccc2)cc1 was read as esBAF inh -9.
Screening Cc1ccc(C2=N/C(=C\c3c(C)nn(-c4ccccc4)c3N3CCCC3)C(=O)O2)cc1 returned ssDAF-12 act -1, DAX1 inh 0, hgDAF-12 ag 1, Wnt bcat act -2, esBAF inh 0 and hcDAF12 agonist 1.
Screening CCC(=O)N1C[C@H](C)[C@@H](OC)CN(C)C(=O)c2cc(NC(=O)NC(C)C)ccc2OC[C@@H]1C returned esBAF inh -2.
`Nc1ncnc2c1ncn2[C@@H]1O[C@H](C(=O)N2CCC[C@@H]2C(=O)OCc2ccccc2)[C@@H](O)[C@H]1O` gave ssDAF-12 act -1, DAX1 inh -1, hgDAF-12 ag 12*, Wnt bcat act -1, esBAF inh 3 and hcDAF12 agonist -1.
`COc1cccc(C#CC2=CC(=O)CC(C)(C)C2)c1` gave ssDAF-12 act -1, DAX1 inh -1, hgDAF-12 ag 2, Wnt bcat act -2, esBAF inh 134* and hcDAF12 agonist 0.
Screening COc1ccc(/C=N/NC(=O)c2ccoc2C)cc1OC returned ssDAF-12 act 0, DAX1 inh 0, hgDAF-12 ag 2, Wnt bcat act 1 and hcDAF12 agonist 1.
Screening Cc1oncc1C(=O)Nc1ccc(C(F)(F)F)cc1 returned ssDAF-12 act -1, DAX1 inh 4.3*, hgDAF-12 ag 10, Wnt bcat act -2, esBAF inh 7 and hcDAF12 agonist 0.
`CCCN1C(=O)c2ccc(C(=O)Nc3ccc4c(c3)OCO4)cc2C1=O` gave ssDAF-12 act -1, DAX1 inh -2, hgDAF-12 ag 1, Wnt bcat act 9, esBAF inh 63* and hcDAF12 agonist 0.
`CC(C)=CCC/C(C)=C/CNC(=O)C[C@H]1C[C@H](C(=O)N2CCCCC2)[C@@]2(CCc3ccccc3)c3[nH]c4cc(CCC(=O)N(C)C)ccc4c3CCN2C1=O` gave ssDAF-12 act 0, DAX1 inh 1, hgDAF-12 ag 6, Wnt bcat act 1, esBAF inh 52* and hcDAF12 agonist -1.
`COC(=O)c1scc(C)c1N/N=C(\C)c1ccc(F)cc1` gave ssDAF-12 act 1.0*, DAX1 inh 1, hgDAF-12 ag 1, Wnt bcat act 4, esBAF inh 0 and hcDAF12 agonist 4.
For CCSc1nnc(NC(=O)COc2ccccc2[N+](=O)[O-])s1 the results were ssDAF-12 act -1, DAX1 inh 3, hgDAF-12 ag 5, Wnt bcat act 5, esBAF inh 49* and hcDAF12 agonist 4.
Screening Cc1cccc(NC(=O)CCc2nc3sc4c(c3c(=O)[nH]2)CCCC4)c1 returned ssDAF-12 act -1, DAX1 inh -1, hgDAF-12 ag 3, Wnt bcat act -2 and hcDAF12 agonist -2.
For CC(=O)NC(NC(=S)Nc1ccc(N=Nc2ccccc2)cc1)C(Cl)(Cl)Cl (stereo not given) the results were ssDAF-12 act -2, DAX1 inh -1, hgDAF-12 ag -4, Wnt bcat act 47*, esBAF inh 11 and hcDAF12 agonist -2.
`CCc1ccc(C(=O)NNC(=O)CCc2nc3ccccc3c(=O)[nH]2)cc1` gave ssDAF-12 act 0, DAX1 inh 3.6*, hgDAF-12 ag 1, Wnt bcat act 0, esBAF inh -2 and hcDAF12 agonist -1.
Screening O=C(N/N=C/c1ccc([N+](=O)[O-])o1)c1sc2ccccc2c1Cl returned ssDAF-12 act -2, DAX1 inh -2, hgDAF-12 ag -7, Wnt bcat act 32* and hcDAF12 agonist -4.
Screening O=C(NCc1ccncn1)[C@H]1[C@H](CO)[C@H]2Cn3c(ccc(-c4cccc(F)c4)c3=O)[C@H]2N1CC1CC1 returned esBAF inh -4.

High-throughput results as filed in PubChem BioAssay.
